The values that follow come from PubChem BioAssay (NCATS).

Inconclusive results are not listed. Unmarked numbers belong to inactive results. Active and inactive are the calls of the source. Calls come from the whole dose curve; as a rule, active = well fitted inhibition curve with a large enough effect; inconclusive = small, poorly fitted or top-dose-only effect; inactive = flat fitted curve, though single readings scatter.

Assay [1] can be described thus: Drug repurposing screens with cells derived from glioblastoma tumor samples (AID 1345199). Note: nearly all actives have a fitted effect of over 40% in size. The conditions noted are these: GBM patient neurospheres viability, ATP luminescence, 48 h. Put shortly: (§1)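 Four patient lines of CD133+ GBM neurospheres were screened at several concentrations; hits were retested in those lines plus three slower-growing GBM lines, using 48-hour treatment and ATP-based viability.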

In another assay the test system is astro (control astrocytes). The assay is described as above. The conditions noted are these: viability, ATP luminescence, 48 h; series mostly up to 45.9 µM. Put shortly: as §1
Setting [2] is: at 45.9 µM (top of the series), tumour line B.
Where [3] appears, read: at 45.9 µM (top of the series), tumour line D.
[4] abbreviates: at 46 µM (top of the series), tumour line A.
[5] abbreviates: at 46.1 µM (top of the series), tumour line C.
Setting [6] is: at 20 µM (top of the series), tumour line C.
Where [7] appears, read: at 21.2 µM (top of the series), tumour line B.
Where [8] appears, read: at 21.2 µM (top of the series), tumour line D.
Where [9] appears, read: at 21.3 µM (top of the series), tumour line A.
% is set by controls: 0 for no effect and ±100 for the full control effect; potency is the fitted concentration of half-maximal effect.

For `O=C(O)c1cc(O)c2c(c1)[O][Bi][O]2`, the activity, negative = cell killing in assay [1] (setting [2]) is -11.9%; in assay [1] (setting [3]) it was -5.77%; in assay [1] (setting [4]) it was -19.4%; in assay [1] (setting [5]) it was 3.44%. In the assay with astro, the Potency entry is “inactive”.
With `CC(=O)O[C@]1(C(C)=O)CC[C@H]2[C@@H]3CCC4=CC(=O)CC[C@]4(C)[C@@]3(F)[C@@H](O)C[C@@]21C`, the activity, negative = cell killing in assay [1] (setting [2]) is -7.13%; in assay [1] (setting [3]), -7.73%; in assay [1] (setting [4]) it was 6.04%; in assay [1] (setting [5]), 8.8%. The Potency entry in the assay on astro was “inactive”.
As for `CN1C(=O)CN2CCc3ccccc3C2c2cc(Cl)ccc21` (stereo not given), the activity, negative = cell killing in assay [1] (setting [2]) was -19.8%; in assay [1] (setting [3]) it was -13.4%; in assay [1] (setting [4]), -22.5%; in assay [1] (setting [5]), -33.9%. Also, the Potency result in the assay with astro was “inactive”.
As to `Cc1ccccc1OCC(O)CNCCOc1ccc(C(N)=O)cc1` (stereo not given), the activity, negative = cell killing in assay [1] (setting [2]) is 6.35%; in assay [1] (setting [3]), -24%; in assay [1] (setting [5]) it was -1.19%. In addition, in assay [1] (tumour line A), the Potency is 17.8 µM (active). Moreover, in the assay on astro, the Potency result was “inactive”.
Consider `CCCC(=O)O[C@]1(C(=O)COC(C)=O)CC[C@H]2[C@@H]3C[C@H](F)C4=CC(=O)C=C[C@]4(C)[C@@]3(F)[C@@H](O)C[C@@]21C`, for which the activity, negative = cell killing is -13.7% in assay [1] (setting [2]), -22.5% in assay [1] (setting [3]), -29.1% in assay [1] (setting [4]) and -14.3% in assay [1] (setting [5]). In addition, the Potency entry in the assay on astro was “inactive”.
`CN(C)CC/C=C1/c2ccccc2CSc2ccccc21`: the activity, negative = cell killing in assay [1] (setting [6]) is -1.3%; in assay [1] (setting [7]), -26.2%. In addition, the Potency in assay [1] (tumour line A) and in assay [1] (tumour line D) was 12.6 µM (active) each time. Moreover, the Potency entry with astro is “inactive”.
For `CNC(C)[C@@H]1CC[C@@H](N)[C@@H](O[C@H]2[C@H](O)[C@@H](O[C@H]3OC[C@](C)(O)[C@H](NC)[C@H]3O)[C@H](N)C[C@@H]2N)O1` (stereo not given in full), the activity, negative = cell killing in assay [1] (setting [6]) was -7.4%; in assay [1] (setting [7]), -11.6%; in assay [1] (setting [8]) it was 12.7%; in assay [1] (setting [9]) it was -18.8%. Further, the Potency result with astro is “inactive”.
With `CCC(=O)O[C@@H]1CC(=O)O[C@H](C)C/C=C/C=C/[C@H](O)[C@H](C)C[C@H](CC=O)[C@H](O[C@@H]2O[C@H](C)[C@@H](O[C@H]3C[C@@](C)(O)[C@@H](OC(=O)CC)[C@H](C)O3)[C@H](N(C)C)[C@H]2O)[C@H]1OC`, the activity, negative = cell killing in assay [1] (setting [6]) was 18.5%; in assay [1] (setting [7]) it was -16.2%; in assay [1] (setting [8]) it was -1.85%; in assay [1] (setting [9]), -24.3%. The Potency entry in the assay on astro is “inactive”.
Consider `CCCC(=O)Nc1ncnc2c1ncn2[C@@H]1O[C@@H]2COP(=O)(O)O[C@H]2[C@H]1OC(=O)CCC`, for which the activity, negative = cell killing in assay [1] (setting [2]) was -14.5%; in assay [1] (setting [3]), -5%; in assay [1] (setting [4]) it was -18.2%; in assay [1] (setting [5]), -13.8%. Also, the Potency result in the assay with astro was “inactive”.
Regarding `CC[C@H]1OC(=O)[C@H](C)[C@@H](O[C@H]2C[C@@](C)(OC)[C@@H](O)[C@H](C)O2)[C@H](C)[C@@H](O[C@@H]2O[C@H](C)C[C@H](N(C)C)[C@H]2O)[C@](C)(O)C[C@@H](C)/C(=N\OCOCCOC)[C@H](C)[C@@H](O)[C@]1(C)O`, the activity, negative = cell killing in assay [1] (setting [6]) was -5.57%; in assay [1] (setting [7]), -9.58%; in assay [1] (setting [8]) it was -24%; in assay [1] (setting [9]), -24.2%. Besides, the Potency entry in the assay on astro was “inactive”.
Regarding `CC[N+](C)(C)Cc1ccccc1Br`, the activity, negative = cell killing is -2.45% in assay [1] (setting [6]), 0.866% in assay [1] (setting [7]), -1.19% in assay [1] (setting [8]) and -11% in assay [1] (setting [9]). Moreover, in the assay on astro, the Potency result is “inactive”.
In the case of `Cc1cc(C(=O)NNCc2ccccc2)no1`, the activity, negative = cell killing in assay [1] (setting [6]) is -3.86%; in assay [1] (setting [7]) it was -7.11%; in assay [1] (setting [8]) it was -19.1%; in assay [1] (setting [9]), -21.8%. For the same compound, the Potency entry in the assay with astro is “inactive”.
`CC1(C)S[C@@H]2[C@H](NC(=O)[C@@H](NC(=O)N3CCNC3=O)c3ccccc3)C(=O)N2[C@H]1C(=O)O`: the activity, negative = cell killing is -8.8% in assay [1] (setting [6]), -3.93% in assay [1] (setting [7]), -6.96% in assay [1] (setting [8]) and -17.7% in assay [1] (setting [9]). For the same compound, the Potency result in the assay on astro was “inactive”.
For `CC(Oc1ccccc1)C(=O)N[C@@H]1C(=O)N2[C@@H]1SC(C)(C)[C@@H]2C(=O)O` (stereo not given in full) the same measures were 1.64%, -4.78%, -2.95%, 2.19% and “inactive”.
Regarding `CCCCCCCCCCCCCCCC(=O)OCC(COC(=O)CCCCCCCCCCCCCCC)OC(=O)CCCCCCCCCCCCCCC`, the activity, negative = cell killing was -15.6% in assay [1] (setting [2]), -3.31% in assay [1] (setting [3]), -22.2% in assay [1] (setting [4]) and -9% in assay [1] (setting [5]). In addition, the Potency result in the assay on astro was “inactive”.
On to `CC1=C(/C=C/C(C)=C/C=C/C(C)=C/C=C/C=C(C)/C=C/C=C(C)/C=C/C2=C(C)CCCC2(C)C)C(C)(C)CCC1`, for which the activity, negative = cell killing in assay [1] (setting [2]) is -10.1%; in assay [1] (setting [3]) it was -14.5%; in assay [1] (setting [4]) it was -34.5%; in assay [1] (setting [5]), 5.35%. Moreover, in the assay on astro, the Potency entry is “inactive”.
Consider `C[C@H](CCC(=O)O)[C@H]1CC[C@H]2[C@@H]3[C@H](O)C[C@@H]4C[C@H](O)CC[C@]4(C)[C@H]3CC[C@]12C`, for which the activity, negative = cell killing in assay [1] (setting [6]) is 0.416%; in assay [1] (setting [7]), 1.96%; in assay [1] (setting [8]), 6.12%; in assay [1] (setting [9]), -15.4%. The Potency entry in the assay on astro was “inactive”.
For `CC(=O)OCC(=O)[C@@]1(O)CC[C@H]2[C@@H]3C[C@H](C)C4=CC(=O)C=C[C@]4(C)[C@H]3[C@@H](O)C[C@@]21C`, the activity, negative = cell killing in assay [1] (setting [2]) was -16.5%; in assay [1] (setting [3]), -18.9%; in assay [1] (setting [4]), -15.4%; in assay [1] (setting [5]), 1.15%. Also, the Potency entry in the assay with astro is “inactive”.
For `CCCCC(=O)N(Cc1ccc(-c2ccccc2-c2nn[nH]n2)cc1)[C@@H](C(=O)O)C(C)C` the same measures were 2.85%, -14.3%, -22.5%, 9.38% and “inactive”.
